Source: article PMC5700166
Positions count from the first letter of the chain named.

Columns and labels:
Experiment in all cases: protein-binding microarray (PBM); PBM: ~300 nM protein, 6 mM HEPES pH 7.8, 80 mM KCl, 0.5 mM EDTA, 0.5 mM EGTA, 6% glycerol, 35 ng/ul poly-dIdC, 1% milk, 1 h, room temperature; Ap Aiptasia and Nv Nematostella (sea anemones) / Co Capsaspora / Aq Amphimedon (sponge) / Dm Drosophila / Hu human; RHD is the Rel homology domain; high values mean tight binding
Conditions in all cases: dsDNA, one strand shown
GST-Ap-NF-kB RHD = target: T1, GST-Ap-NF-kB RHD (Exaiptasia pallida (Aiptasia), UniProt A0A913YAJ5 2-422)
T1 sequence: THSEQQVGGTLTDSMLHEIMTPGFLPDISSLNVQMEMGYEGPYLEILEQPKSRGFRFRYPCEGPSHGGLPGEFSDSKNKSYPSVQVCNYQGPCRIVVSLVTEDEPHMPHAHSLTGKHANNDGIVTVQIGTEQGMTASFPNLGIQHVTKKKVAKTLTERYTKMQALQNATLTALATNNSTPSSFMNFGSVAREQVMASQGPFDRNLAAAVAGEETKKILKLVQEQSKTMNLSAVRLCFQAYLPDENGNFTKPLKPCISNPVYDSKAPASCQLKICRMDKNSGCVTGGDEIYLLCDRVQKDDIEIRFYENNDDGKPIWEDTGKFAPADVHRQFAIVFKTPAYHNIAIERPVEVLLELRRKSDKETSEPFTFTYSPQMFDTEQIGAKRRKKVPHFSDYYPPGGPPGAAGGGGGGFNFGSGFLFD

[1] = target: T2, GST-Nv-NF-kB (Cys allele) (Nematostella vectensis, UniProt E5G601 2-411)
T2 sequence: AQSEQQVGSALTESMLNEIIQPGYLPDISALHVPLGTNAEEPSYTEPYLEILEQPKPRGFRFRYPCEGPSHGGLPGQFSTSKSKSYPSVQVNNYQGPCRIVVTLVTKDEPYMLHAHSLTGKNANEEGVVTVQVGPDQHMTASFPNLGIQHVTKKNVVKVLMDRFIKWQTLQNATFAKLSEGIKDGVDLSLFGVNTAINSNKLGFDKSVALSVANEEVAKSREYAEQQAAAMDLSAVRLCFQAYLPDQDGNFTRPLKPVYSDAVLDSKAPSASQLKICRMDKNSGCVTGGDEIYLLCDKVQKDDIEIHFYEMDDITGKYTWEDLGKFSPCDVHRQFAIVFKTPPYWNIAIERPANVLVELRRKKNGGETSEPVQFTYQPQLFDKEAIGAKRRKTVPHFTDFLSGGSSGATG

[2] = target: T3, GST-Nv-NF-kB (Ser allele) (Nematostella vectensis, UniProt A7UNT2 2-411)
T3 sequence: T2 sequence with Q21R, C66S, S207N, E215Q, V217A, E225K, A268E, D399E

GST-Co-NF-kB = target: T4, GST-Co-NF-kB (Capsaspora owczarzaki, UniProt F1ARL5 200-546)
T4 sequence: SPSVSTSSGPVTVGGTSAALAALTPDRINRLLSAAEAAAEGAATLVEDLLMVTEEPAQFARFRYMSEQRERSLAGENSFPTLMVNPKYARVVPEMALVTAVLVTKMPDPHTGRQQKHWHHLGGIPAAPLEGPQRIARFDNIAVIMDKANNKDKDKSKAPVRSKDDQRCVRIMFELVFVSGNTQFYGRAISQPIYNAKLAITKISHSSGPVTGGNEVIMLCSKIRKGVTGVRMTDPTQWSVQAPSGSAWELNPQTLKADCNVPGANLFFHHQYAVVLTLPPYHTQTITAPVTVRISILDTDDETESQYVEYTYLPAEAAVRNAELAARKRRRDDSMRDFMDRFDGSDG

GST-Dm-Relish = target: T5, GST-Dm-Relish (Drosophila melanogaster, UniProt Q94527 99-473)
T5 sequence: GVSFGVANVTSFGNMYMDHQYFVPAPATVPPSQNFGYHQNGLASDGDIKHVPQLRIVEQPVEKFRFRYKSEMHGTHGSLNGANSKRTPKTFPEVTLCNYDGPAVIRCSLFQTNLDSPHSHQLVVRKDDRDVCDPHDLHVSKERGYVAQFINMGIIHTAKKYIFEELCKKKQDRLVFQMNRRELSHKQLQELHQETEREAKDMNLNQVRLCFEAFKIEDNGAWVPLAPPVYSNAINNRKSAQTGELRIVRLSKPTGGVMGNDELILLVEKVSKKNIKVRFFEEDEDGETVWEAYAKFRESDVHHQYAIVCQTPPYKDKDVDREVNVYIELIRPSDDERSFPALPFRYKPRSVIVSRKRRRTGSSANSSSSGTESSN

GST-Aq-NF-kB = target: T6, GST-Aq-NF-kB (Amphimedon queenslandica, UniProt A9Y5G7 2-389)
T6 sequence: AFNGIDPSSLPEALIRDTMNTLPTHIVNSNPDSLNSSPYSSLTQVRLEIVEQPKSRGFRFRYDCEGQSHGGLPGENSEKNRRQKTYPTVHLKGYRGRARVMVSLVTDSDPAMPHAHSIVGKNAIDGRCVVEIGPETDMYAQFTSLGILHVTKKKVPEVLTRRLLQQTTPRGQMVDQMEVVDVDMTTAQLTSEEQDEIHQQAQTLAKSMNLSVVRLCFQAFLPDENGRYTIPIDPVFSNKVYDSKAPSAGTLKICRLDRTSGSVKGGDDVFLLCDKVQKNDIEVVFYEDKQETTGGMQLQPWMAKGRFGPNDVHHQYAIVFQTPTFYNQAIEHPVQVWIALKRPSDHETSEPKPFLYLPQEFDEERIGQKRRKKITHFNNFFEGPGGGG

GST-Hu-p50 = GST-Hu-p50 (Homo sapiens, UniProt P19838 7-356)
GST-Hu-p50, sequence (P19838 7-356): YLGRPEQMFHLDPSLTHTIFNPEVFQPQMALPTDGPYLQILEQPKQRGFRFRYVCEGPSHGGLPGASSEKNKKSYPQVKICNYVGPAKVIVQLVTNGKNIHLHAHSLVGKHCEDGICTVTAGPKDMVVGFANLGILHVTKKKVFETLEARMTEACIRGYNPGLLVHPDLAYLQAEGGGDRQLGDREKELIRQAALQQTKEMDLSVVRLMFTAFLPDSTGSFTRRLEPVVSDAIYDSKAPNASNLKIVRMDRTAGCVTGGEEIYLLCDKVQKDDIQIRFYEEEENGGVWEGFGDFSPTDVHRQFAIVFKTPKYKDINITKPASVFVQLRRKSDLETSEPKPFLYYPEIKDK

Sequence	binding signal (GST-Ap-NF-kB RHD)	binding signal [1]	binding signal [2]	binding signal (GST-Co-NF-kB)	binding signal (GST-Dm-Relish)	binding signal (GST-Aq-NF-kB)	binding signal (GST-Hu-p50)
CCGATTAACATCAAGGTATTCCCTGATGTTAATCGGGTCTTGATTCGCTTGACGCTGCTG	4.4 z-score	3.82 z-score	3.75 z-score	3.21 z-score	6.27 z-score	5.39 z-score	2.26 z-score
CCGATTAACATCACGTACTCCCCTGATGTTAATCGGGTCTTGATTCGCTTGACGCTGCTG	4.07 z-score	2.77 z-score	3.43 z-score	2.99 z-score	4 z-score	2.92 z-score	2.83 z-score
CCGATTAACATCACTATTCCCCCTGATGTTAATCGGGTCTTGATTCGCTTGACGCTGCTG	5.37 z-score	6.24 z-score	7.08 z-score	7.68 z-score	3.2 z-score	4.96 z-score	5.82 z-score
CCGATTAACATCAGGGGATGTTATGATGTTAATCGGGTCTTGATTCGCTTGACGCTGCTG	5.57 z-score	6.43 z-score	7.06 z-score	3.17 z-score	5.86 z-score	5.53 z-score	5.29 z-score
CCGATTAACATCAGGACATCCCCTGATGTTAATCGGGTCTTGATTCGCTTGACGCTGCTG	6.25 z-score	7.54 z-score	5.99 z-score	1.88 z-score	8.74 z-score	7.75 z-score	5.89 z-score
CCGATTAACATCAAAACCTCCCCTGATGTTAATCGGGTCTTGATTCGCTTGACGCTGCTG	5.96 z-score	5.34 z-score	7 z-score	6.47 z-score	3.36 z-score	4.96 z-score	4.55 z-score
CCGATTAACATCAGGGGGAAACATGATGTTAATCGGGTCTTGATTCGCTTGACGCTGCTG	6.11 z-score	7.08 z-score	9.19 z-score	10.9 z-score	3.99 z-score	5.49 z-score	6.58 z-score
CCGATTAACATCAATATTTTCCCTGATGTTAATCGGGTCTTGATTCGCTTGACGCTGCTG	4.35 z-score	6.75 z-score	8.82 z-score	6.01 z-score	2.69 z-score	4.5 z-score	5.3 z-score
CCGATTAACATCATAAATTCCCATGATGTTAATCGGGTCTTGATTCGCTTGACGCTGCTG	2.62 z-score	5.12 z-score	5.22 z-score	3.32 z-score	5.06 z-score	3.71 z-score	4.37 z-score
CCGATTAACATCAAGGGAATTTCTGATGTTAATCGGGTCTTGATTCGCTTGACGCTGCTG	6.34 z-score	8.61 z-score	8.46 z-score	4.25 z-score	5.45 z-score	7.24 z-score	5.75 z-score
CCGATTAACATCATGGGGGGAAATGATGTTAATCGGGTCTTGATTCGCTTGACGCTGCTG	6.36 z-score	6.46 z-score	7.43 z-score	9.84 z-score	4.25 z-score	5.5 z-score	6.02 z-score
